# Bioassay records deposited in PubChem by National Center for Advancing Translational Sciences (NCATS).
# VACV mCherry inh: qHTS for Stage-Specific Inhibitors of Vaccinia Orthopoxvirus: mCherry Reporter Primary qHTS. Vaccinia virus mCherry reporter infection, fluorescence. Potency, µM (highest dose often 36.5 µM), hits mostly inhibitors. actives 0.63% (n = 310,000). AID 720579, 2013; calls by dose curve; tested in A549 cells; also: nearly all actives have a fitted effect of over 35% in size
# AMA1-RON2 inh: qHTS for Inhibitors of AMA1-RON; Towards Development of Antimalarial Drug Lead: Primary Screen; Plasmodium falciparum AMA1 (3D7) - RON2 peptide interaction; AlphaScreen AMA1-biotinylated RON2 peptide binding; AID 720542, 2013; actives 0.2% (n = 360,000); Potency, µM (titrated, usually from 58.2 µM), usual class: inhibitors; also: nearly all actives have a fitted effect of over 45% in size
#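 AMA1 (3D7) with his tag at 25 nM final met compounds first, then biotinylated RON2 peptide at 25 nM; detection used donor plus acceptor beads, 10 µg/mL apiece, read by AlphaScreen after 30 min at room temperature.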
# RE007 growth inh: qHTS Assay for Inhibitors of the HIV-1 protein Vpr | actives 0.21% (n = 360,000) | Potency, µM (doses to about 92.2 µM), hits mostly inhibitors | S. pombe RE007 Vpr strain, BacTiter-Glo ATP luminescence, 24 h; active = well fitted falling curve with a large enough effect; inconclusive = small, poorly fitted or top-dose-only effect; inactive = no such curve, though single readings can be large or run the other way; also: nearly all actives have a fitted effect of over 50% in size
#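 Fission yeast RE007 carrying one integrated HIV-1 vpr copy, seeded at OD 0.01 in PMG+AL medium with 23 nL pinned compound. Grown 24 h at 30 degrees; viability read by BacTiter-Glo luminescence after 5 min.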
# Tb PYK inh: qHTS of Trypanosoma Brucei Inhibitors; pyruvate kinase (Trypanosoma brucei), Q57TT1; TbPYK enzyme, Kinase-Glo Plus ATP luminescence, 45 min; Potency, µM (doses to about 76.8 µM), actives largely listed as inhibitors; actives 0.12% (n = 410,000); also: nearly all actives have a fitted effect of over 50% in size
#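 In this concentration-response screen, enzyme-free wells defined baseline while DMSO plates tracked drift. Each reaction combined TbPYK, substrate, compound and 130 uM ADP for 45 min at room temperature. Kinase-Glo Plus luminescence gave the signal.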
# LmPK inh: qHTS Assay for Inhibitors of Leishmania Mexicana Pyruvate Kinase (LmPK). Q27686. purified LmPK, Kinase-Glo ATP luminescence, 1 h. Potency, µM (highest dose often 57.5 µM), usual class: inhibitors. actives 0.37% (n = 290,000). AID 1721, 2009
# Target sequence (Q27686 whole entry, looked up): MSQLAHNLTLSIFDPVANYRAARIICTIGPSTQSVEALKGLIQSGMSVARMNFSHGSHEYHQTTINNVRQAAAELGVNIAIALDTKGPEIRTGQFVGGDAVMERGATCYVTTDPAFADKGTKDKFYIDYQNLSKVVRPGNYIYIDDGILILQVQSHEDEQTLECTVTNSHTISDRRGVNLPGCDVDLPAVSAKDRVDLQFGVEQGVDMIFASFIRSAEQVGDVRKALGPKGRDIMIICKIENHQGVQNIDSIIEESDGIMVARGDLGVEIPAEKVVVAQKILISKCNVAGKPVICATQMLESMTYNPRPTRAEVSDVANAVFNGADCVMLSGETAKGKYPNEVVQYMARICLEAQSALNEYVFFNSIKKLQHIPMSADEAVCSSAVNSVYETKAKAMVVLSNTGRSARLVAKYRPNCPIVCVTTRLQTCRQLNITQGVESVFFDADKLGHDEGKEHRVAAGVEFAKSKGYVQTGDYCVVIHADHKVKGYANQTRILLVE
#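 qHTS format; LmPK 0.1 nM; substrates PEP 0.5 mM and ADP 0.1 mM. One-hour room-temperature incubation, then coupled luciferase luminescence; 0.5 nM enzyme wells mark activation.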
# VACV Venus inh: qHTS for Stage-Specific Inhibitors of Vaccinia Orthopoxvirus: Venus Reporter Primary qHTS | Vaccinia virus Venus reporter expression, fluorescence | Potency, µM (highest dose often 36.5 µM), hits mostly inhibitors | actives 0.46% (n = 330,000) | AID 720580, 2013; calls by dose curve; tested in A549 cells; also: nearly all actives have a fitted effect of over 30% in size
# Numbers stand for hits; n = inactive; u = inconclusive; x = not tested or not shown; [ ] = remark or other dose. Hits are enriched below; roughly 1.3% of the tested compounds scored in any of these assays. Unless noted, calls follow the shape of the dose curve; as a rule, active = well fitted curve in the direction sought with a large enough effect; inconclusive = small, poorly fitted or top-dose-only effect, or another doubt; inactive = no such curve, though single readings can be large; an effect the other way counts as inactive or inconclusive.
SMILES,VACV mCherry inh,AMA1-RON2 inh,RE007 growth inh,Tb PYK inh,LmPK inh,VACV Venus inh
COc1cccc(-c2nc(-c3ccccc3)no2)c1,n,n,n,n,n,n
CC(=O)NCCNc1nc2cc(-c3ccccc3CO)sc2c(=O)n1C,n,n,28.2µM,n,x,n
OCCN(Cc1ccccc1)Cc1ncccc1O,n,n,n,n,x,n
C/C(=N\NC(=O)c1ccoc1C)c1ccccc1,n[7.34 µM],n,n,n,14µM,n[7.34 µM]
C/C(=N\NC(=O)c1ccc(O)cc1)c1ccc2c(c1)OCCO2,x,n,n,n,x,x
CCC1CN(CCNC(=O)c2cccnc2OC)Cc2cc(OC)ccc2O1 (centres undefined),n,x,x,x,x,n
O=C(N/N=C/c1ccc(N2CCCCC2)o1)c1ccccc1,n,n[11.6 µM],n,22µM,n,n
Cn1c(N=Nc2ccc(N3CCOCC3)cc2)[n+](C)c2ccccc21,n,u,18µM,u,11µM,n
COc1cccc2cc(C(=O)NCc3ccco3)c(=Nc3ccc(C(=O)O)cc3)oc12,7.9µM,n,n,n,n,10µM
CC/C=C(/C(=O)N[C@@H]1C(=O)N2C(C(=O)OCOC(=O)C(C)(C)C)=C(COC(N)=O)CS[C@H]12)c1csc(N)n1,x,x,x,n,x,x
COc1ccc(-c2c3c([nH]c(=S)c2C#N)CCC3)cc1,n,n,n,13µM,n,n
COc1cc(OC)c(NC2=CC(=O)C(=O)c3ccccc32)cc1Cl,0.89µM,n,n,n,n,3.2µM
Nc1nc2ccccc2n1C(=O)c1ccccc1,x,n,u,u,6.31µM,x
CC(C)c1c(C(=O)N(C)C2CCN(C)CC2)cnn1-c1nccc(-c2ccco2)n1,n,x,x,x,x,n
COc1cc(-c2cc(C)c3cccc(OC)c3n2)cc2c1OCCN(C(=O)CCn1nc(C)cc1C)C2,n,x,x,x,x,n
O=[N+]([O-])c1ccc(C=NN2CCCCCC2)cc1,n,25µM,n,n,x,n
Cc1ccc(C)c(-n2c(-c3ccco3)n[nH]c2=S)c1,n,n,n,u,x,n
CCOC(=O)C(=Cc1ccc(F)cc1)C(=O)OCC,x,x,x,x,n,x
COC(=O)C12OCC34C(CC5C(C)=C(O)C(=O)CC5(C)C3C(O)C1O)OC(=O)C(OC(=O)C=C(C)C)C24 (centres undefined),32µM,n,n,n,x,u
COc1cccc(C2(CC(=O)N3CCCOc4c(cccc4OC)C3)CC(=O)N(C)C2=O)c1 (centres undefined),n,x,x,x,x,n
S=c1[nH]nc(CSCc2ccccc2Cl)n1C1CCCCC1,n,n,n,u,u,n
c1ccc(-c2noc(-c3cccnc3)n2)nc1,x,n,n,n,14µM,x
C/C(=N\NC(=O)c1nnn(-c2nonc2N)c1-c1ccccc1)c1ccccc1O,2µM,n,n,n,n,u
O=C1NN(c2ccc(Cl)cc2)C(=O)/C1=C\c1ccc(-c2cccc(C(=O)O)c2)o1,n,n,n,n,n,n
O=C1C=CC(=O)c2c(O)c(Cl)c(Cl)c(O)c21,n,x,x,x,x,n
SMILES,VACV mCherry inh,AMA1-RON2 inh,RE007 growth inh,Tb PYK inh,LmPK inh,VACV Venus inh
CCN(CC)CCCN=C1N[C@@H](c2cccc(F)c2)C(C(=O)OC)=C(C)N1Cc1ccccc1,u,n,n,n,x,28µM
CN(C)CCCn1c(SCC(=O)N2c3ccccc3Sc3ccccc32)nc2ccccc2c1=O,u,n,n,n,n,14µM
ON=C1c2cc(OCCN3CCCCC3)ccc2-c2ccc(OCCN3CCCCC3)cc21,u,n,n,n,n,8.9µM
OCCN(Cc1cccnc1)Cc1ccccn1,n,14µM,n,n,x,n
CCCOc1ccc(CCc2n[nH]c(=S)n2Cc2ccccc2)cc1,x,n,n,u,u,x
COc1ccccc1N1CCN(/N=C/c2ccc([N+](=O)[O-])cc2)CC1,x,n,n,n,n,x
Cc1[nH]c(=S)c(C#N)c(-c2ccccc2)c1C(=O)Nc1ccccc1,n,n,n,u,n,n
CN(C)CCCn1c2c3ccccc3ccc2c2oc(=O)c3ccccc3c21,22µM,n,n,n,x,u
O=S1(=O)CCO[C@H]2CCCC[C@@H]2N1Cc1ccccc1F,n,x,x,x,x,n
COC(=O)C1=C(C)N(Cc2ccccc2)C(=NCCc2c[nH]c3ccccc23)N[C@H]1c1cccc(F)c1,u,n,n,n,x,13µM
COC(=O)c1cccc(-c2cc(Cl)c3c(c2)CC(CNC(=O)c2cccnc2)O3)c1 (centres undefined),n,x,x,x,x,n
COc1ccc2cc1Oc1ccc(cc1)C[C@H]1c3c(cc(OC)c4c3Oc3c(ccc5c3[C@H](C2)N(C)CC5)O4)CCN1C,u,n,n,n,x,u
Cc1nc(C)c(CC(=O)N2CCOc3ccc(CN4CCOCC4)cc3C2)s1,n,x,x,x,x,n
COc1cccc(C2(CC(=O)N3CCN(c4ccccn4)CC3)CC(=O)N(C3CCCC3)C2=O)c1 (centres undefined),n,x,x,x,x,n
Cc1c(C2(O)CCCCC2)[nH]c2ccc(C(F)(F)F)cc12,n,n,40µM,n,x,n
S=c1[nH]nc(-c2ccco2)n1C1CCCCC1,n,n,n,u,25µM,n
O=C(O)c1ccc(C2CCCCC2)cn1,x,13µM,n,n,n,x
O=C1NN(c2ccccc2)C(=O)/C1=C\c1ccc(-c2cc([N+](=O)[O-])ccc2O)o1,n,n,n,u,18µM,n
C=CS(=O)(=O)c1ccc(Oc2ccc(S(=O)(=O)C=C)cc2)cc1,7.1µM,n,n,n,n,10µM
O=C1C(c2ccccc2)=[N+]([O-])c2ccccc21,n,13µM,u,n,x,n
Cc1ccsc1/C=N/NC(=O)c1ccc2c(c1)OCCO2,n,n,n,n,22µM,n
S=c1[nH]nc(-c2ccco2)n1-c1ccc(Cl)cc1,n,n,n,u,18µM,n
Cc1ccccc1-c1cc2nc(NCc3ccc(N(C)C)cc3)n(C)c(=O)c2s1,u,17.8µM,n,n,x,n
CC(C)Cc1nc2cc(NS(=O)(=O)N(C)C)cc(C(=O)N3CCOc4ccccc4C3)c2n1C,n,x,x,x,x,n
CCOC(=O)/C(=C\c1ccccc1)C(=O)c1cc(C(C)=O)c(Nc2ccccc2)s1,n,n,n,n,n,n
COc1ccccc1-n1c(-c2ccco2)n[nH]c1=S,n,n,n,10µM,u,n
